# Test results from PubChem BioAssay AID488841 (Sanford-Burnham Center for Chemical Genomics, 2010).
# About 380 (27%) of roughly 1,400 compounds were called active.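 Rule for the calls: active = mean inhibition above 50% across duplicate retests at 10 µM; inactive = the rest.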 The list shows a part of the results.
# Test: inhibition of NALP1/ASC/caspase-1 reporter signal in yeast, confirmation, NALP1 inhibitor project, S. cerevisiae, luminescence, single concentration (AID 488841);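 note: plate controls were DMSO in galactose medium for no effect and cells in plain SD medium for full effect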
# Conditions: S. cerevisiae NALP1/ASC/Caspase-1 reporter, beta-gal luminescence; at 10 µM; active compounds read high
row,SMILES,inhibition
1,COc1ccc(CC(C)N2CCN(Cc3ccccc3)CC2)c(OC)c1 (stereo not given),27.8% (inactive)
2,CCOc1ccc(S(=O)(=O)N2c3ccccc3CC2C)cc1 (stereo not given),54.5% (active)
3,COc1ccnc(N2CCN(c3ccccc3)CC2)c1C#N,53.9% (active)
4,CCOC(=O)CNC(c1ccccc1)c1cc(Br)ccc1NC(=O)CCN1CCOCC1 (stereo not given),27.6% (inactive)
5,Cc1nc2nc3c(cn2n1)C(=O)CCC3,6.55% (inactive)
6,CNC(CC(=O)c1ccc([N+](=O)[O-])cc1)C(Cl)(Cl)Cl (stereo not given),47.5% (inactive)
7,Cc1cc(C)cc(-n2nnc(C(=O)NCc3ccccc3)c2N)c1,34.6% (inactive)
8,Cc1ccc(-n2nnnc2C(Cl)c2nnnn2-c2ccc(C)cc2)cc1,71.5% (active)
9,CC1CC1C(=O)Nc1nc(-c2ccccc2)cs1 (stereo not given),66.7% (active)
10,CCOC(=O)/C=C/C(=O)Nc1nccs1,45.4% (inactive)
11,O=C(COC(=O)c1cccs1)Nc1nc(-c2ccccc2)cs1,34% (inactive)
12,CCCCNC(=O)C(=O)N/N=C/c1cccc(Br)c1,45.6% (inactive)
13,CC1=CC(=O)C=C(C)C1=NOS(=O)(=O)c1ccccc1,53.9% (active)
14,O=c1oc2ccccc2nc1/C=C(O)/C=C/c1ccc(F)cc1,33.8% (inactive)
15,Cc1ccc(NC(=O)CNc2ccc(OC(C)C)cc2)cc1,50.8% (active)
16,COc1cc(NC(=O)c2cccs2)cc(OC)c1,78.8% (active)
17,Cc1nc(NC(=O)/C=C/c2ccccc2)n[nH]1,40.7% (inactive)
18,Cc1ccc(C(=O)/C=C\C(=O)c2ccc(C)cc2)cc1,51.1% (active)
19,COc1ccc(/C=N/OC(=O)Nc2ccccc2)cc1[N+](=O)[O-],23.2% (inactive)
20,CCOC(=O)c1ccccc1NC(=O)COc1cc(=O)n(CC)c2ccccc12,8% (inactive)
21,COCCCN(CCCN)Cc1ccco1,73.2% (active)
22,CC(C)CC(=O)c1c[nH]c(C(=O)NCc2cccs2)c1,22.6% (inactive)

row,SMILES,inhibition
1,COCc1cc(=O)[nH]c(/N=C(\N)Nc2cccc(C)c2)n1,21.6% (inactive)
2,CCOC(=O)/C(=N\Nc1ccc(Cl)cc1)c1csc(Nc2ccccc2)n1,27.4% (inactive)
3,Cc1cc(/C=C2/SC(=S)N(c3ccc([N+](=O)[O-])cc3)C2=O)c(C)n1-c1cccnc1,34.9% (inactive)
4,COc1ccc(Nc2cc(C)c3ccc(O)cc3n2)cc1,89.7% (active)
5,CCc1ccc(CC(=S)N2CCOCC2)cc1,42.3% (inactive)
6,CCCNC(=O)c1nnsc1S(=O)c1ccc(Cl)cc1 (stereo not given),99.3% (active)
7,CC(C)CC(=O)N1CCN(c2ccc([N+](=O)[O-])cc2Cl)CC1,37.5% (inactive)
8,CC(=O)OCC(=O)[C@H]1CC[C@H]2[C@@H]3CC=C4C[C@@H](O)CC[C@]4(C)[C@H]3CC[C@]12C,4.15% (inactive)
9,Cc1cccc(C(=O)NNC(=O)CN2C(=O)c3ccccc3C2=O)c1,24.9% (inactive)
10,CCC1(CC)Cc2ccccc2C(Nc2c(C)n(C)n(-c3ccccc3)c2=O)=N1,21.4% (inactive)
11,CNc1nc(SCc2ccccc2Cl)nc2c1CCCC2,99% (active)
12,CC[N+]1(CC)CC2=Cc3c(ccc4ccccc34)CC2C1 (stereo not given),14.5% (inactive)
13,CCN1CCN(c2cc3c(cc2F)c(=O)c(C(=O)O)cn3C2CC2)CC1,14.2% (inactive)
14,CC1=CC2=NC(=O)/C(=C\c3cccn3CCOc3cccc(C)c3)C(=N)N2O1,76.5% (active)
15,O=C(CCCN1C(=O)c2ccccc2C1=O)Oc1ccc(Cl)cc1,37.3% (inactive)
16,Clc1ccc(CO/N=C2\CCCc3nonc32)c(Cl)c1,44.9% (inactive)
17,CCOC(=O)c1c(C)n(C)c2cc(-c3ccc(C)cc3)c(O)cc12,24.9% (inactive)
18,CC(C)c1nc2sc3c(=O)[nH]c(=S)[nH]c3c2c2c1CCC2,30.2% (inactive)
19,Nc1nc(NCc2ccco2)nc(N2CCCCCC2)c1[N+](=O)[O-],62.6% (active)
20,CCOC(=O)c1ccc(N2CCOCC2)c(NC(=O)COCC(=O)O)c1,16.1% (inactive)
21,O=C(N/N=C/c1ccc2nccnc2c1)c1ccccc1O,25.7% (inactive)
22,Cc1ccc(OC(=S)Nc2ccc(O)cc2)cc1,90.7% (active)

row,SMILES,inhibition
1,Cc1cc(C(=O)COC(=O)c2ccc[nH]c2=O)c(C)n1-c1ccc(F)cc1,39% (inactive)
2,COc1ccc(OCC(O)Cn2c(=N)n(Cc3ccccc3)c3ccccc32)cc1 (stereo not given),27.4% (inactive)
3,CCN(CC)S(=O)(=O)c1ccc2oc(C(=O)NC3CCCc4ccccc43)c(C)c2c1 (stereo not given),4.35% (inactive)
4,Cc1cccc(C)c1OCC(=O)Nn1c(=O)[nH]c2ccccc2c1=O,32.6% (inactive)
5,Cc1cc(C)cc(NS(=O)(=O)c2ccc(NC(=S)NC(=O)c3ccc(Br)o3)cc2)c1,45.4% (inactive)
6,Cc1ccc(Cn2nnnc2CN2CCC(c3nc4ccc(Cl)cc4[nH]3)CC2)cc1,34.2% (inactive)
7,O=C(CN1CCCCC1)Nc1cccc(Oc2ccccc2)c1,25.9% (inactive)
8,Fc1ccc(N2CCN(Cc3cnc(Oc4ccc(Br)cc4)s3)CC2)cc1,25.8% (inactive)
9,c1cnc2c(c1)ccc1cccnc12,40.4% (inactive)
10,C=CCn1c(CNC(=O)c2cccs2)nnc1SCC(=O)Nc1ccc(C(=O)O)cc1,24.2% (inactive)
11,O=C(COc1ccccc1Cl)NCCC1=CCCCC1,38.7% (inactive)
12,CCCn1c(-c2cccnc2Cl)nc2cc(Cl)c(Cl)cc21,41.4% (inactive)
13,COc1cccc(/C=N/NC(=O)CNC(=O)C2COc3ccccc3O2)c1O (stereo not given),41% (inactive)
14,CCOC(=O)c1cc(-c2ccccc2)n(CCC(=O)N2CCN(c3ccccn3)CC2)c1C,39.2% (inactive)
15,CN1C(=O)CSc2ccc(NC(=O)N3CCN(c4ccccn4)CC3)cc21,24% (inactive)
16,O=C(c1ccc(F)cc1)c1cn(Cc2ccc(F)cc2)c2cc3c(cc2c1=O)OCCO3,26.4% (inactive)
17,C/C(=N\NC(=O)c1c[nH]c2ccccc12)c1ccco1,26.3% (inactive)
18,Cc1ccc(CN2CCN(/N=C/c3cccs3)CC2)cc1,34.5% (inactive)
19,COc1ccc(NC(=O)CC2Sc3ncnn3C2=O)cc1 (stereo not given),59% (active)
20,Cc1c(Cl)sn(-c2ccc(Cl)cc2)c1=O,73.5% (active)
21,CC(C)(C)c1cc(C(=O)O)n[nH]1,-1.95% (inactive)
